Results as given in PubChem BioAssay AID1159580 (chemical genetic matrix, 2015).
Several values for one entry are separate records, joined by “and”; a condition that tells them apart may be missing. Equal entries are not always repeated. Among all 5,500 compounds or so, about 2,000 (36%) were called active. Roughly 18% stayed inconclusive and do not appear here. No stated cut-off is given here; in the data, active means normalized growth mostly below about 0.91 (no sharp cut-off); inconclusive means no clear call, values can overlap the other calls; inactive means mostly above about 0.92. This is one part of the list.

Experiment: chemical genetic growth profiling, strain panel (AID 1159580);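 further: tested at 20 µM; growth read once vehicle control cultures reached saturation at 30 °C; 1 = growth at the plate median or of vehicle wells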
Settings: S. cerevisiae deletion strains, growth OD

## COc1cc(OC)c2c(=O)c(O)c(-c3ccc(OC)c(OC)c3)oc2c1
Locus YAL021C, strain ccr4, stronger effect = lower value
  normalized growth: 0.741 (active)
Locus YAL026C, strain drs2, stronger effect = lower value
  normalized growth: 0.852 (active)
Locus YAL030W, strain snc1, stronger effect = lower value
  normalized growth: 0.904 (active)
Locus YBL061C, strain skt5, stronger effect = lower value
  normalized growth: 0.901 (active)
Locus YBR009C, strain hhf1, stronger effect = lower value
  normalized growth: 0.903 (active)
Locus YBR021W, strain FUR4, stronger effect = lower value
  normalized growth: 0.922 (inactive)
Locus YBR023C, strain chs3, stronger effect = lower value
  normalized growth: 0.827 (active)
Locus YBR171W, strain sec66, stronger effect = lower value
  normalized growth: 0.942 (inactive)
Locus YBR229C, strain ROT2, stronger effect = lower value
  normalized growth: 0.648 (active)
Locus YBR231C, strain swc5, stronger effect = lower value
  normalized growth: 0.77 (active)
Locus YBR279W, strain paf1, stronger effect = lower value
  normalized growth: 0.913 (active)
Locus YCL011C, strain gbp2, stronger effect = lower value
  normalized growth: 0.916 (inactive)
Locus YCL016C, strain dcc1, stronger effect = lower value
  normalized growth: 0.934 (inactive)
Locus YCL029C, strain bik1, stronger effect = lower value
  normalized growth: 0.768 (active)
Locus YCL069W, strain vba3, stronger effect = lower value
  normalized growth: 0.973 (inactive)
Locus YCR088W, strain abp1, stronger effect = lower value
  normalized growth: 0.958 (inactive)
Locus YDL005C, strain med2, stronger effect = lower value
  normalized growth: 0.982 (inactive)
Locus YDL035C, strain GPR1, stronger effect = lower value
  normalized growth: 0.31 (active)
Locus YDL040C, strain nat1, stronger effect = lower value
  normalized growth: 0.978 (inactive)
Locus YDL074C, strain BRE1, stronger effect = lower value
  normalized growth: 0.402 (active)
Locus YDL101C, strain DUN1, stronger effect = lower value
  normalized growth: 0.396 (active)
Locus YDL134C, strain PPH21, stronger effect = lower value
  normalized growth: 0.369 (active)
Locus YDL185W, strain tfp1, stronger effect = lower value
  normalized growth: 0.94 (inactive)
Locus YDL192W, strain arf1, stronger effect = lower value
  normalized growth: 0.719 (active)
Locus YDR001C, strain nth1, stronger effect = lower value
  normalized growth: 0.964 (inactive)
Locus YDR069C, strain doa4, stronger effect = lower value
  normalized growth: 0.496 (active)
Locus YDR101C, strain arx1, stronger effect = lower value
  normalized growth: 0.811 (active)
Locus YDR137W, strain rgp1, stronger effect = lower value
  normalized growth: 0.904 (inactive)
Locus YDR159W, strain sac3, stronger effect = lower value
  normalized growth: 0.992 (inactive)
Locus YDR162C, strain NBP2, stronger effect = lower value
  normalized growth: 0.132 (active)
Locus YDR195W, strain ref2
  normalized growth: 0.984 (inactive)
Locus YDR297W, strain sur2, stronger effect = lower value
  normalized growth: 0.841 (active)
Locus YDR318W, strain mcm21, stronger effect = lower value
  normalized growth: 0.788 (active)
Locus YDR334W, strain swr1, stronger effect = lower value
  normalized growth: 0.856 (active)
Locus YDR335W, strain msn5, stronger effect = lower value
  normalized growth: 0.878 (active)
Locus YDR388W, stronger effect = lower value
  normalized growth: 0.844 (active)
Locus YDR392W, strain spt3, stronger effect = lower value
  normalized growth: 0.943 (inactive)
Locus YDR502C, strain sam2, stronger effect = lower value
  normalized growth: 0.667 (active)
Locus YEL003W, strain gim4, stronger effect = lower value
  normalized growth: 0.876 (active)
Locus YEL037C, strain rad23, stronger effect = lower value
  normalized growth: 0.926 (inactive)
Locus YEL061C, strain CIN8 (second series), stronger effect = lower value
  normalized growth: 0.98 (inactive)
Locus YER015W, strain faa2, stronger effect = lower value
  normalized growth: 0.82 (active)
Locus YER016W, strain bim1, stronger effect = lower value
  normalized growth: 0.942 (inactive)
Locus YER110C, stronger effect = lower value
  normalized growth: 1.02 (inactive)
Locus YER111C, strain swi4, stronger effect = lower value
  normalized growth: 0.835 (active)
Locus YER155C, strain BEM2 (second series), stronger effect = lower value
  normalized growth: 0.936 (inactive)
Locus YER155C, strain BEM2, stronger effect = lower value
  normalized growth: 0.664 (active)
Locus YER167W, strain BCK2, stronger effect = lower value
  normalized growth: 0.631 (active)
Locus YFR010W, strain ubp6, stronger effect = lower value
  normalized growth: 0.852 (active)
Locus YGL078C, strain dbp3, stronger effect = lower value
  normalized growth: 0.978 (inactive)
Locus YGL167C, strain pmr1, stronger effect = lower value
  normalized growth: 0.938 (inactive)
Locus YGL173C, strain kem1, stronger effect = lower value
  normalized growth: 0.78 (active)
Locus YGL227W, strain vid30, stronger effect = lower value
  normalized growth: 0.986 (inactive)
Locus YGL240W, strain doc1, stronger effect = lower value
  normalized growth: 0.993 (inactive)
Locus YGL248W, strain PDE1, stronger effect = lower value
  normalized growth: 0.46 (active)
Locus YGL253W, strain hxk2, stronger effect = lower value
  normalized growth: 0.889 (active)
Locus YGR078C, strain PAC10, stronger effect = lower value
  normalized growth: 0.591 (active)
Locus YGR135W, strain pre9, stronger effect = lower value
  normalized growth: 0.689 (active)
Locus YGR252W, strain gcn5, stronger effect = lower value
  normalized growth: 0.85 (inactive)
Locus YHR013C, strain ard1, stronger effect = lower value
  normalized growth: 0.868 (inactive)
Locus YHR027C, strain rpn1, stronger effect = lower value
  normalized growth: 0.695 (active)
Locus YHR030C, strain SLT2, stronger effect = lower value
  normalized growth: 0.971 (inactive)
Locus YHR079C, strain IRE1 (second series), stronger effect = lower value
  normalized growth: 0.77 (active)
Locus YHR079C, strain IRE1, stronger effect = lower value
  normalized growth: 0.996 (inactive)
Locus YHR094C, strain hxt1, stronger effect = lower value
  normalized growth: 0.864 (active)
Locus YHR129C, strain ARP1, stronger effect = lower value
  normalized growth: 0.589 (active)
Locus YHR142W, strain chs7, stronger effect = lower value
  normalized growth: 0.82 (active)
Locus YHR200W, strain rpn10, stronger effect = lower value
  normalized growth: 0.784 (active)
Locus YIL066C, strain RNR3, stronger effect = lower value
  normalized growth: 0.46 (active)
Locus YIL073C, strain SPO22, stronger effect = lower value
  normalized growth: 0.163 (active)
Locus YIL125W, strain kgd1, stronger effect = lower value
  normalized growth: 0.916 (active)
Locus YIR030C, strain dcg1, stronger effect = lower value
  normalized growth: 0.873 (active)
Locus YJL092W, strain hpr5, stronger effect = lower value
  normalized growth: 0.959 (inactive)
Locus YJL095W, strain BCK1 (second series), stronger effect = lower value
  normalized growth: 0.921 (active)
Locus YJL095W, strain BCK1, stronger effect = lower value
  normalized growth: 0.264 (active) and 0.97 (inactive)
Locus YJL115W, strain asf1, stronger effect = lower value
  normalized growth: 0.973 (inactive)
Locus YJL129C, strain trk1, stronger effect = lower value
  normalized growth: 1.01 (inactive)
Locus YJL134W, strain LCB3, stronger effect = lower value
  normalized growth: 0.608 (active)
Locus YJL154C, strain vps35, stronger effect = lower value
  normalized growth: 0.968 (inactive)
Locus YJL164C, strain tpk1, stronger effect = lower value
  normalized growth: 0.758 (active)
Locus YJL166W, strain qcr8, stronger effect = lower value
  normalized growth: 0.934 (inactive)
Locus YJL168C, strain set2, stronger effect = lower value
  normalized growth: 0.929 (active)
Locus YJL187C, strain SWE1 (second series), stronger effect = lower value
  normalized growth: 0.17 (active)
Locus YJR043C, strain POL32, stronger effect = lower value
  normalized growth: 0.238 (active)
Locus YJR066W, strain TOR1, stronger effect = lower value
  normalized growth: 0.943 (inactive)
